The nature of experiment [1]: Cell Viability - NIH 3T3 (AID 541; active = well fitted curve in the direction sought with a large enough effect; inconclusive = small, poorly fitted or top-dose-only effect, or another doubt; inactive = no such curve, though single readings can be large; an effect the other way counts as inactive or inconclusive; note: nearly all actives have a fitted effect of over 25% in size; note: potency is the fitted concentration of half-maximal effect;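 for activity change, negative = cytotoxicity: plate controls were DMSO alone for no effect and tamoxifen positive control for full effect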). To be noted: NIH 3T3 cell viability, qHTS; activity change, negative = cytotoxicity: at 92.2 µM (top of the series). Put shortly:
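Cells seeded at 1000/well, rested 5 hr at 37 °C, then dosed and incubated 40 hr at 37 °C. CellTiter-Glo added, 20 min room temperature, luminescence read. AC50 by Hill fit.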
(In general: In qHTS, concentration-response curves come from the screen itself.)

Experiment [2] in a line: Cell Viability - H-4-II-E (AID 543; active = well fitted curve in the direction sought with a large enough effect; inconclusive = small, poorly fitted or top-dose-only effect, or another doubt; inactive = no such curve, though single readings can be large; an effect the other way counts as inactive or inconclusive; note: nearly all actives have a fitted effect of over 35% in size; note: potency is the fitted concentration of half-maximal effect). Put shortly: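 Cells seeded at 1500 per well and rested 5 hr; compounds added; 40 hr incubation at 37 °C; CellTiter-Glo added, 20 min at room temperature; luminescence read. Hill-equation fits gave AC50.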
A short description of experiment [3]: MultiTox-Fluor Cytotoxicity Assay - LYMP1-001 - Live Cells (AID 947; active = well fitted curve in the direction sought with a large enough effect; inconclusive = small, poorly fitted or top-dose-only effect, or another doubt; inactive = no such curve, though single readings can be large; an effect the other way counts as inactive or inconclusive;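 note: 0% = DMSO only and full inhibition = tetraoctylammonium bromide control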).
The target of experiment [4] is Estrogen receptor (Homo sapiens) (UniProt P03372). Put plainly: qHTS assay for small molecule antagonists of estrogen receptor alpha signaling (AID 588513; active = well fitted curve in the direction sought with a large enough effect in the signal ratio, with a control signal flat, not every such curve was filed as active; inconclusive = small, poorly fitted or top-dose-only effect, or effect the other way, or a change in a side signal; inactive = no such curve, though single readings can be large or run the other way; the % refers to the signal ratio; note: potency is the fitted concentration of half-maximal effect). Put shortly: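 ER-alpha-UAS-bla GripTite HEK 293 cells in medium with 2% charcoal/dextran-treated FBS were preincubated 4 h at 37 C, dosed with compound (1:2 titration), stimulated with 0.5nM 17-beta-estradiol for 18 h, then read by CCF4 beta-lactamase fluorescence.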
Sequence of Estrogen receptor (Homo sapiens) (P03372 whole entry, looked up): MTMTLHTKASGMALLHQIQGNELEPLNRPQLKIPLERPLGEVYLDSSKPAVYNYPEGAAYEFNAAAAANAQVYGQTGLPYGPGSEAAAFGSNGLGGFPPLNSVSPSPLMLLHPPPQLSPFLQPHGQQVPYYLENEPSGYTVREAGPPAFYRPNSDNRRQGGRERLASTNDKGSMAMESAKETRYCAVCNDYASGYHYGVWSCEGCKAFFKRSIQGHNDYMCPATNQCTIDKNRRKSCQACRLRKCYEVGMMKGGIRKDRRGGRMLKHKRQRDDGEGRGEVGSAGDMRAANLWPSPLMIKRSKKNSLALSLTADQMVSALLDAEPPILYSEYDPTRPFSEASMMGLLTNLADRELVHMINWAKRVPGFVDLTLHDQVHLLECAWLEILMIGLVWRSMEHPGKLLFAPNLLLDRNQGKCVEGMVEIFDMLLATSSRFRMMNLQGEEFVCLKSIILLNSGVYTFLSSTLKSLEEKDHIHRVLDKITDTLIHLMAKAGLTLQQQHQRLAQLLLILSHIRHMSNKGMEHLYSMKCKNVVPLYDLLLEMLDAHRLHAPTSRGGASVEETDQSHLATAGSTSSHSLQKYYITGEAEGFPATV

For experiment [5] the target is unchanged. Put plainly: qHTS assay for small molecule agonists of estrogen receptor alpha signaling (AID 588514).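 Note: 0% = vehicle only and 100% = reference agonist; nearly all actives have a fitted effect of over 70% in size.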 Put shortly: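 Efficacy is expressed against 20 nM 17-beta-estradiol (100%) and DMSO basal (0%); EC50 from Hill equation. Assay: beta-lactamase reporter in ER-alpha-UAS-bla HEK 293 cells, 18 h compound incubation, CCF4 detection.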
For experiment [6], the target named is Glucocorticoid receptor (Homo sapiens) (UniProt P04150). The experiment can be described thus: qHTS assay for small molecule agonists of glucocorticoid receptor signaling (AID 588532; active = well fitted curve in the direction sought with a large enough effect in the signal ratio, with a control signal flat; inconclusive = small, poorly fitted or top-dose-only effect, or a change in a side signal; inactive = no such curve, though single readings can be large or run the other way; the % refers to the signal ratio;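 note: 100% = dexamethasone at 0.1 µM and 0% = DMSO only wells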). Particulars: HeLa MMTV-bla, beta-lactamase ratio, agonist, 18 h; stronger effect = higher value; percent of dexamethasone control, DMSO zero. Put shortly: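 MMTV-bla HeLa, beta-lactamase reporter; medium with 1% charcoal/dextran-stripped FBS; cpds up to 92 uM, 18 h, 37 C; CCF4 readout 460/530 nm; Hill fit → EC50, efficacy vs 0.1 uM dexamethasone = 100%.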
Sequence of Glucocorticoid receptor (Homo sapiens) (P04150 whole entry, looked up): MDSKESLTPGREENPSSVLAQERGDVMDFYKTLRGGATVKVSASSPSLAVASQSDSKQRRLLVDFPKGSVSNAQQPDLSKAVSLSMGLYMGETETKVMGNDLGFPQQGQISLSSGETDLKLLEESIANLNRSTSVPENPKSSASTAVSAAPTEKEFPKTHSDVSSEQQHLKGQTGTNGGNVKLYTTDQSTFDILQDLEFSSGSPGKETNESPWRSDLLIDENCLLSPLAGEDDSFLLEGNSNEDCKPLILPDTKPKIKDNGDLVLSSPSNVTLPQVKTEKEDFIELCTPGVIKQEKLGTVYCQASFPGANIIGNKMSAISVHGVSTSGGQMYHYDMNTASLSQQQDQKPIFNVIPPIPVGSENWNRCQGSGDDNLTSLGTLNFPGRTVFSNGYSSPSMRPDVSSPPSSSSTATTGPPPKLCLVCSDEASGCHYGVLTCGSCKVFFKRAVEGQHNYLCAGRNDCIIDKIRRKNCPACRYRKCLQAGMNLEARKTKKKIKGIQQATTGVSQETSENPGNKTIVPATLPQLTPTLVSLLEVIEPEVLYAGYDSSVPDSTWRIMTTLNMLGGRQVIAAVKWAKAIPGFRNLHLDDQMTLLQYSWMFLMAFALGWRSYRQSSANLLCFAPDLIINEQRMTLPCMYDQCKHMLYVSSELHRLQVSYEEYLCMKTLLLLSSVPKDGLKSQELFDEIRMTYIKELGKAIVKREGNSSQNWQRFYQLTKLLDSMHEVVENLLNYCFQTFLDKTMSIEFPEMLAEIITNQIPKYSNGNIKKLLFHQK

Experiment [7] deals with Peroxisome proliferator-activated receptor delta (Homo sapiens) (UniProt Q03181). The experiment can be described thus: qHTS assay for small molecule agonists of peroxisome proliferator-activated receptor delta signaling (AID 588534).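 Note: 0% = DMSO basal wells and 100% = positive control agonist at 10 µM.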 Put shortly: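 Agonist-mode qHTS; reporter cells, 5 hrs 37 C pre-incubation; compound titration, 18 hrs 37 C; CCF4 dye, 2 hrs RT; fluorescence read. EC50/efficacy via Hill fit.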
Sequence of Peroxisome proliferator-activated receptor delta (Homo sapiens) (Q03181 whole entry, looked up): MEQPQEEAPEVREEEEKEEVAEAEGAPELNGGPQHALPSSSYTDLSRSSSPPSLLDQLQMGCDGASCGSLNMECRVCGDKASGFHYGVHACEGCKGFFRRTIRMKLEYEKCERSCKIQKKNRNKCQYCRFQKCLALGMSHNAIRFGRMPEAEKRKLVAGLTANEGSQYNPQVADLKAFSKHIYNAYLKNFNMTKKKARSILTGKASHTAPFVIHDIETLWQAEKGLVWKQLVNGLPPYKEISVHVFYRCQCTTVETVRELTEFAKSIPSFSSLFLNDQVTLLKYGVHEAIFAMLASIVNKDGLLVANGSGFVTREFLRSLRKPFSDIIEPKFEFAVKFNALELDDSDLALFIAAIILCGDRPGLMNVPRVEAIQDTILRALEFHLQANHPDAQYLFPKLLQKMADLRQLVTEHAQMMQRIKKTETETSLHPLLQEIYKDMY

The nature of experiment [8]: qHTS assay for small molecule antagonists of peroxisome proliferator-activated receptor delta signaling (AID 588535; active = well fitted inhibition curve with a large enough effect in the signal ratio, with a control signal flat, not every such curve was filed as active; inconclusive = small, poorly fitted or top-dose-only effect, or effect the other way, or a change in a side signal; inactive = no such curve, though single readings can be large or run the other way; the % refers to the signal ratio;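 for max response: cells co-treated with a PPAR-delta agonist as stimulator during compound exposure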). Particulars: HEK293T PPARd-UAS-bla, beta-lactamase FRET ratio, 18 h; 460 nm channel. Put shortly:
(§1)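 Inhibition of PPAR-delta response element-driven beta-lactamase expression is measured in HEK293T cells exposed to a compound titration series for 18 hrs at 37 C. Half-maximal inhibition comes from Hill equation fitting.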

For experiment [9], the target named is Peroxisome proliferator-activated receptor delta (Homo sapiens) (UniProt Q03181). Described as above. Put shortly: as §1
Experiment [10] has as its target Vitamin D3 receptor (Homo sapiens) (UniProt P11473). The experiment can be described thus: qHTS assay for small molecule antagonists of vitamin D receptor signaling (AID 588541).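 Note: receptor activated by calcitriol during compound treatment; % is set by controls: 0 for no effect and ±100 for the full control effect.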 Put shortly:
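VDR-UAS-bla HEK293T cells (2000/well, 2% charcoal-stripped FBS) were treated with titrated compounds plus 1-alpha,25-dihydroxyvitamin D3 (50 nM or 3 nM final) for 16 h at 37 C. CCF4 beta-lactamase fluorescence was read; Hill fits gave IC50.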

For experiment [11], the target named is Thyroid hormone receptor beta (Homo sapiens) (UniProt P10828). The experiment can be described thus: qHTS assay for small molecule antagonists of thyroid hormone receptor beta signaling (AID 588547; active = well fitted inhibition curve with a large enough effect in the signal ratio, with a control signal flat, not every such curve was filed as active; inconclusive = small, poorly fitted or top-dose-only effect, or effect the other way, or a change in a side signal; the % refers to the signal ratio;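 note: cells stimulated with 0.4 nM T3 agonist during compound exposure; % is set by controls: 0 for no effect and ±100 for the full control effect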). Particulars: TR-UAS-bla HEK293, beta-lactamase ratio, antagonist mode, 18 h. Put shortly: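 TR-UAS-bla GripTite HEK293 cells in 2% charcoal/dextran FBS medium were preincubated 4 h at 37 C, given compound (0.59 nM to 92 uM) plus 0.4 nM T3 (final) for 18 h, then CCF4 for 2 h at RT; Hill fit gave IC50.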
Sequence of Thyroid hormone receptor beta (Homo sapiens) (P10828 whole entry, looked up): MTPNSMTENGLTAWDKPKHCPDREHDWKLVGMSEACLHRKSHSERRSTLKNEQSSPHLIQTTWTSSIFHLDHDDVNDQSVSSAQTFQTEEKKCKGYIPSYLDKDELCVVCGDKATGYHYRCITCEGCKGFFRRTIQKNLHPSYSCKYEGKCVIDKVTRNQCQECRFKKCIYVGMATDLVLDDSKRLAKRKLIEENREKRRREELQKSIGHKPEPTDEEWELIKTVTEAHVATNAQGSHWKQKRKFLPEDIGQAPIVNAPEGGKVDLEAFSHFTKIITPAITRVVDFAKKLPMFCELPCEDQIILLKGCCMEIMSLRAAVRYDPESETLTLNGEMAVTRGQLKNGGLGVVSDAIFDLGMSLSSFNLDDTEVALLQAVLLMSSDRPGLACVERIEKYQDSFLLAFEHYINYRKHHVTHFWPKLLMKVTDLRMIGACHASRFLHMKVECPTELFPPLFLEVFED

Experiment [12] in a line: qHTS assay for small molecule agonists of the antioxidant response element (ARE) signaling pathway (AID 651741; active = well fitted activation curve with a large enough effect in the signal ratio; inconclusive = small, poorly fitted or top-dose-only effect, or effect the other way, or a change in a side signal; the % refers to the signal ratio; note: potency is the fitted concentration of half-maximal effect; for activation: % of control where 0% means no effect). Put shortly:
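Reporter: beta-lactamase under ARE, stably in HepG2. Exposure: 16 h, 37 C, compounds delivered in DMSO by pin tool after 5 h cell preincubation. Readout: FRET substrate fluorescence after 2 h at RT.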

A short description of experiment [13]: qHTS assay for small molecule activators of the nuclear factor-kappa B (NF-kB) signaling pathway (AID 651749; active = well fitted activation curve with a large enough effect in the signal ratio; inconclusive = small, poorly fitted or top-dose-only effect, or a change in a side signal; the % refers to the signal ratio; note: % of control where 0% means no effect). To be noted: NF-kB-bla ME-180 cells, beta-lactamase FRET ratio, 16 h; stronger effect = higher value. Put shortly: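 Human ME-180 cervical cells with an NF-kB-bla construct; compounds added via 23 nL pin transfer, DMSO as vehicle; incubation 16 hr. Reporter activity measured by FRET disruption.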

The nature of experiment [14]: qHTS assay for small molecule disruptors of the mitochondrial membrane potential - 5 hr assay (AID 651755). Note: nearly all actives have a fitted effect of over 40% in size. Note: potency is the fitted concentration of half-maximal effect. Put shortly:
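Seed HepG2 overnight, add compound, incubate 5 hr at 37C and 5% CO2, stain 30 min with Mito-MPS, then measure monomer (490/535 nm) and aggregate (540/590 nm) fluorescence.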

Experiment [15] has as its target Nuclear receptor ROR-gamma (Homo sapiens) (UniProt P51449). The experiment can be described thus: qHTS assay for small molecule antagonists of the retinoid-related orphan receptor gamma (ROR-gamma) signaling pathway (AID 651802; active = well fitted curve in the direction sought with a large enough effect; inconclusive = small, poorly fitted or top-dose-only effect, or another doubt; inactive = no such curve, though single readings can be large; an effect the other way counts as inactive or inconclusive;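 note: CHO cells with doxycycline-induced ROR-gamma expression; % is set by controls: 0 for no effect and ±100 for the full control effect; nearly all actives have a fitted effect of over 60% in size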). Put shortly: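 Steps: cells dispensed; compound or DMSO transferred by pin tool; doxycycline added to induce the ROR response element-driven luciferase; plates held 16hr at 37C; ONE-Glo added and luminescence measured.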

A short description of experiment [16]: qHTS assay for small molecule agonists of the antioxidant response element (ARE) signaling pathway measured by Nrf2-dependant transcriptional activity (AID 720636; active = well fitted curve in the direction sought with a large enough effect in the repeat runs; inconclusive = weak or mixed curves; inactive = no such curve, though single readings can be large; an effect the other way counts as inactive or inconclusive;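 note: HepG2 cells with an ARE-driven luciferase reporter; % of control where 0% means no effect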). Put shortly:
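In HepG2 cells engineered with an Nrf2-responsive luciferase gene, ARE induction was quantified as luminescence after 16 hr compound treatment at 37 C.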

Experiment [17] in a line: Cell Viability - SK-N-SH (AID 435).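 Note: potency is the fitted concentration of half-maximal effect; compound exposure lasted 40 h at 37 °C.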 Particulars: SK-N-SH neuroblastoma cell viability qHTS. Put shortly:
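SK-N-SH human neuroblastoma cells (1500/well) were exposed to compounds in complete medium for 40 h at 37 °C, and intracellular ATP was then measured by CellTiter-Glo luminescence. AC50 was taken from Hill fits, normalized to DMSO and 100 uM tamoxifen.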

Experiment [18] deals with Glucocorticoid receptor (Homo sapiens) (UniProt P04150). Put plainly: qHTS assay for small molecule antagonists of glucocorticoid receptor signaling (AID 588533; active = well fitted inhibition curve with a large enough effect in the signal ratio, with a control signal flat, not every such curve was filed as active; inconclusive = small, poorly fitted or top-dose-only effect, or effect the other way, or a change in a side signal; the % refers to the signal ratio;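 note: cells stimulated with 2 nM dexamethasone as agonist; % is set by controls: 0 for no effect and ±100 for the full control effect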). Put shortly: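 Antagonist-mode qHTS: compound titrations added to GRE-bla HeLa cells, then dexamethasone 2 nM final; 18 h, 37 C. CCF4 FRET fluorescence normalized to dexamethasone and DMSO; IC50 from Hill fit.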

The nature of experiment [19]: qHTS assay for small molecule disruptors of the mitochondrial membrane potential - 1 hr assay (AID 651754). Note: nearly all actives have a fitted effect of over 35% in size. Note: potency is the fitted concentration of half-maximal effect. Put shortly:
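Loss of mitochondrial potential shifts the cationic dye from red mitochondrial aggregates to green cytoplasmic monomers. Cells (HepG2) are treated with compound for 1 hr before a 30 min dye incubation at 37C.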

In experiment [20] the target is Peroxisome proliferator-activated receptor gamma (Homo sapiens) (UniProt P37231). The experiment can be described thus: qHTS assay for small molecule antagonists of peroxisome proliferator-activated receptor gamma signaling (AID 588537; active = well fitted inhibition curve with a large enough effect in the signal ratio, with a control signal flat, not every such curve was filed as active; inconclusive = small, poorly fitted or top-dose-only effect, or effect the other way, or a change in a side signal; the % refers to the signal ratio;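 note: reporter cells co-stimulated with 50 nM rosiglitazone agonist during compound treatment; % of control where 0% means no effect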). Put shortly:
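Compounds are tested as concentration series for inhibition of rosiglitazone-driven (50 nM) reporter expression in GeneBLAzer PPAR-gamma-UAS-bla HEK293 cells. After 16 h at 37 C, CCF4 substrate is added for 2 h at room temperature and blue/green fluorescence is measured.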

Where “and” joins values, the source holds several entries; their conditions need not be identical. Equal values may be shown once. Calls of active or inactive are those of the source. Unless noted, calls come from the whole dose curve.

Sequence of Vitamin D3 receptor (Homo sapiens) (P11473 whole entry, looked up): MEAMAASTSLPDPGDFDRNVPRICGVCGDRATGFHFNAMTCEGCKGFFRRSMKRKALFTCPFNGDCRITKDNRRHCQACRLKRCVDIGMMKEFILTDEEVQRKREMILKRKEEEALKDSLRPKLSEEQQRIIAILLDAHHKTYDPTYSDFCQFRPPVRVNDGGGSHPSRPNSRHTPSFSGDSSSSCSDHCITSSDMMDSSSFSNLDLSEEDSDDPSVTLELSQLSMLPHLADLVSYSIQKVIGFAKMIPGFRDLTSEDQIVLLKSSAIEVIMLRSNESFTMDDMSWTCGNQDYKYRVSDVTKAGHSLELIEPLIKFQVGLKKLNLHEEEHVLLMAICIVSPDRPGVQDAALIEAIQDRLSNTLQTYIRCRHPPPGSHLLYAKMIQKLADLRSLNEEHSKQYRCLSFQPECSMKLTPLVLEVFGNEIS
Sequence of Nuclear receptor ROR-gamma (Homo sapiens) (P51449 whole entry, looked up): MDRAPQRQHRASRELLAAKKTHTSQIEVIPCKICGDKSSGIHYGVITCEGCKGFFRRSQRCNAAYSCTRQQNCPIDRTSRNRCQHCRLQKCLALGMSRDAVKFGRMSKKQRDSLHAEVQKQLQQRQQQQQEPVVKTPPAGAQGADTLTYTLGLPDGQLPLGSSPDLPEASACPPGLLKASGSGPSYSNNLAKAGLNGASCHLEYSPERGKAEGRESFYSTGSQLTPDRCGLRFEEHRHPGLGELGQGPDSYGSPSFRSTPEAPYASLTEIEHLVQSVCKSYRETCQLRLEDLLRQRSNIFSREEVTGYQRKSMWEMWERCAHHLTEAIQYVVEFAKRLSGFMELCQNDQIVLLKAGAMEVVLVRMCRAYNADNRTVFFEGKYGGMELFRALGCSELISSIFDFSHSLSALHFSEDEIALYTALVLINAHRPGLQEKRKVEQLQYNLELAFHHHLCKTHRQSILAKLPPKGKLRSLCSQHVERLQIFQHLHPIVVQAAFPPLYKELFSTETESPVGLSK
Sequence of Peroxisome proliferator-activated receptor gamma (Homo sapiens) (P37231 whole entry, looked up): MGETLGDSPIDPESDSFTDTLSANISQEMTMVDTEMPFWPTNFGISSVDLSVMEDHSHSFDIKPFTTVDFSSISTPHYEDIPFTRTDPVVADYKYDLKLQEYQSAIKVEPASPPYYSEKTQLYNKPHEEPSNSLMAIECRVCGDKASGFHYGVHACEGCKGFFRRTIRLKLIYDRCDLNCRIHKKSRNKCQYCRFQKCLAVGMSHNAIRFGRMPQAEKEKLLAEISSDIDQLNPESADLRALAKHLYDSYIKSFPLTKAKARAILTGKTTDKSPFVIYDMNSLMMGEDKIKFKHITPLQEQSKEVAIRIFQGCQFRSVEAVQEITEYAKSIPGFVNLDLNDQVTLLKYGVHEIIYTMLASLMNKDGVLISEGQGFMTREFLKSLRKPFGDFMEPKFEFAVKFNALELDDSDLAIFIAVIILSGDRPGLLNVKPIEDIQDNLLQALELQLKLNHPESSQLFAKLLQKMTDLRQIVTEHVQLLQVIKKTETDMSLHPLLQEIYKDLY

Regarding `ClC=CCl`, the Potency in experiment [1] is 0.0631 µM (active). Further, the Potency entry in [2], in [4], in experiment [5], in [12], in experiment [14] and in [15] was “inactive” in each case. Further, the Potency entry in experiment [16] was “inactive”. Besides, the result in experiment [3], in experiment [7], in experiment [9] and in [10] was inactive. Besides, the activation in [6] is -2.58% (inactive); in [13], 0.173% (inactive). Also, the max response in experiment [8] came out at 12.6%. Besides, the activity change % (negative = inhibition) in experiment [11] was -5.48% (inactive).

Take `C=C(C)CCl`: in experiment [17], the Potency is > 92 µM (inactive). The Potency entry in experiment [2], in experiment [4], in [5], in [12], in experiment [19] and in experiment [14] was “inactive” throughout. The Potency entry in experiment [15] and in [16] was “inactive” in each case. In addition, the activation in experiment [6] was 15.7% (inactive); in experiment [13], -0.185% (inactive). Moreover, the compound was called inactive in [18], in experiment [7], in experiment [9] and in experiment [10]. The max response in experiment [8] was determined as 2.33%.

In the case of `Oc1c(Cl)c(Cl)cc(Cl)c1Cl`, the compound was called inactive in [7] and in experiment [9]. Moreover, the max response in [8] is -31%. Moreover, the activity change % (negative = inhibition) in experiment [11] is 23.1% (inactive). The figures for the Potency in experiment [12] and in experiment [19] were 66.8 µM (active) and 42.2 µM (active), respectively. In experiment [16], the Potency result was “inactive”.

In the case of `Cc1ccc2c(c1N)C(=O)c1ccccc1C2=O`, the Potency was > 92 µM (inactive) in [17]; 21.1 µM (active) and 17.2 µM (active) in experiment [12]; 2.66 µM (active) in experiment [19]; 2.66 µM (active) in experiment [14]. Further, the compound was called inactive in experiment [3] and in experiment [7]. In addition, the Potency entry in [4] and in experiment [20] was “inactive” in each case. Besides, the activation was -11.3% (inactive) and -4.68% (inactive) in [6]; 0.359% (inactive) and 2.04% (inactive) in [13]. For the same compound, the activity change % (negative = inhibition) in experiment [11] is 1.36% (inactive).

Turning to `CSSC`, the Potency entry in [1], in [12] and in experiment [16] was “inactive” each time. The compound was classed as inactive in experiment [7] and in experiment [10]. For the same compound, the activity change % (negative = inhibition) in experiment [11] was -18.7% (inactive).

For the compound `O=Cc1ccc2c(c1)OCO2`, the Potency in [17] was > 92 µM (inactive). For the same compound, the Potency result in experiment [2], in [12], in [19] and in experiment [14] was “inactive” throughout. The values for the activation in experiment [6] and in experiment [13] were 1.67% (inactive) and -0.011% (inactive), respectively. The max response in experiment [8] was -1.49%. Besides, the compound was classed as inactive in experiment [9] and in [10]. For the same compound, the activity change % (negative = inhibition) in experiment [11] is 5.85% (inactive).

As to `CN(C)c1ccc(N)cc1`, the Potency was 41.7 µM (active) in [17]; 50.1 µM (active) in [2]; 31.6 µM [inconclusive] (active) in [4]; 33.5 µM (active) in [12]; 29.8 µM (active) in experiment [19]. The activity change, negative = cytotoxicity in experiment [1] was -87% (active). The Potency result in experiment [5] and in [20] was “inactive” each time. Further, the compound was classed as inactive in experiment [7], in [9] and in experiment [10]. In addition, the max response in experiment [8] was -7.4%. In addition, the activity change % (negative = inhibition) in experiment [11] is 8.59% (inactive).

(Values after PubChem BioAssay (NCATS).)
